# Assay results taken from PubChem BioAssay (EPA / NIEHS).
# “And” between values parts separate entries of the source, which are not always exact repeats. Equal values may be shown once. A structure can be active in one record and inactive in another. The source made the active and inactive calls. Rule for the calls: active = hit-call score of the fitted dose curve at least 0.9, where 1 is the maximum; inactive = score below 0.9.
# Read-out: Pselectin, SELP (gene 6403)
# Assay: BSK_4H_Pselectin: BioMAP Diversity Plus: 4H Assay for Pselectin Biomarker Activity (AID 2283026)
# Conditions: primary human endothelial cells (HUVEC); actives raise or lower the signal
# Experimental: BSK_4H is a cell-based, multiplexed-readout assay that uses umbilical vein endothelium, a human vascular primary cell, with measurements taken at 24 hours after chemical dosing in a 96-well plate.BSK_4H_Pselectin is an assay component measured in the BSK_4H assay. It measures P-Selectin antibody related to regulation of gene expression using ELISA technology.Data from the assay component BSK_4H_Pselectin was analyzed into 1 assay endpoint. This assay endpoint, BSK_4H_Pselectin, was analyzed with bidirectional fitting relative to DMSO as the negative control and baseline of activity. Using a type of binding reporter, gain or loss-of-signal activity can be used to understand changes in the signaling as they relate to the gene SELP. Furthermore, this assay endpoint can be referred to as a primary readout, because this assay has produced multiple assay endpoints where this one serves a signaling function. To generalize the intended target to other relatable targets, this assay endpoint is annotated to the cell adhesion molecules intended target family, where the subfamily is selectins.
# The levels of cell surface (or secreted, indicated by the prefix "s") biomarker endpoints were measured by ELISA. Overt cytotoxicity to cells in confluent adherent cultures (all systems other than the BT system) was assessed by measuring total protein levels using sulforhodamine B (SRB) staining in parallel cultures at the time of biomarker measurements, indicated as SRB endpoints. For proliferation assays for adherent cell types, individual cell types are cultured at sub-confluence and relative cell numbers quantified by SRB staining at time points optimized for each system (48 h: 3C and CASM3C systems; 72 h: BT and HDF3CGF systems; 96 h: SAg system). SRB was performed by staining cells with 0.1% SRB after fixation with 10% TCA and reading wells at 560 nm.Viability and proliferation of PBMC (T cells) was quantified by Alamar Blue reduction for the SAg and BT systems. For PBMC viability (referred to as PBMC Cytotoxicity within the assay endpoint names), cells were plated (75,000/well in a 96-well plate) and then chemical samples added for 1 h before addition of activators, SEB and TSST-1 (20 ng/mL final concentration each). Cells were incubated for 90 h. Then, Alamar Blue (20 uL/well) (Invitrogen, Cat DAL1100) was added for 6 h, and the plates were read with a fluorescence microplate reader at 546/580 nm (excitation/emission). For PBMC proliferation, cells were plated and activated as above but incubated for only 16 h prior to addition of Alamar Blue. Plates were read after 6 h.
SMILES,outcome,AC50
CN(C)C(=O)Nc1ccc(Cl)cc1,inactive,–
COC(=O)Nc1nc2ccccc2[nH]1,inactive,–
C=CCc1ccc2c(c1)OCO2,inactive,–
CC(C)(C)OOC(C)(C)CCC(C)(C)OOC(C)(C)C,inactive,–
Clc1ccc(C(c2ccc(Cl)cc2)C(Cl)(Cl)Cl)cc1,–,14.9 µM (active)
CCOC(=O)[C@]1(c2ccccc2)Oc2ccccc2[C@@H]1N,inactive,–
CCC[CH2][Sn]([Cl])([CH2]CCC)[CH2]CCC,–,0.148 µM (active)
ClC1=C(Cl)C2(Cl)C3C(Cl)C=CC3C1(Cl)C2(Cl)Cl (stereo not given),–,28.5 µM (active)
CCCCC(CC)COC(=O)c1ccc(C(=O)OCC(CC)CCCC)c(C(=O)OCC(CC)CCCC)c1 (stereo not given),inactive,–
Oc1ccc2ccc3cccc4ccc1c2c34,–,31.6 µM (active)
CC(O)CCO (stereo not given),inactive,–
CCNS(=O)(=O)C(F)(F)C(F)(F)C(F)(F)C(F)(F)C(F)(F)C(F)(F)C(F)(F)C(F)(F)F,inactive,30 µM (active) and 43.4 µM (active)
Nc1ccc(Cl)cc1N,–,1.11 µM (active)
CCCCCCCCCCCCCN1CC(C)OC(C)C1 (stereo not given),inactive,–
O=[N+]([O-])c1ccc(Oc2ccc(Cl)cc2Cl)cc1,inactive,–
CCN(CC)CCO,inactive,–
O=C1CCCO1,inactive,–
Oc1ccccc1Cl,inactive,–
CC(C)(C)C(O)(CCc1ccc(Cl)cc1)Cn1cncn1 (stereo not given),inactive,–
CCN(CC)N=O,inactive,–

SMILES,outcome,AC50
O=C(O)C1C2CCC(O2)C1C(=O)O (stereo not given),–,16 µM (active)
CC(C)N(Cc1ccccc1)C(=O)C(C)(C)C,inactive,–
COc1cc(C=O)cc2c1[C@H](COC(N)=O)[C@]1(OC(C)=O)ON2C[C@H]2[C@@H]1N2C(C)=O,–,3.37 µM (active)
OCCCBr,inactive,–
OCCCl,inactive,–
CCCCCCCCOC(=O)c1ccc(C(=O)OCCCCCCCC)c(C(=O)OCCCCCCCC)c1,inactive,–
Cc1cccc(N)c1N,inactive,–
C[N+](C)(C)CC1CO1 (stereo not given),inactive,–
[O-][Cl+]O,inactive,–
Nc1ccc([N+](=O)[O-])cc1,inactive,–
Clc1ccc(Cl)c(Cl)c1,inactive,–
c1ccc(NNc2ccccc2)cc1,inactive,–
CS(=O)(=O)NC(=O)c1cc(Oc2ccc(C(F)(F)F)cc2Cl)ccc1[N+](=O)[O-],inactive,–
c1ccc2c(c1)oc1ccccc12,inactive,–
CC(C)(OOC(C)(C)c1ccccc1)c1ccccc1,–,35.9 µM (active)
Brc1ccc(Oc2ccccc2)cc1,inactive,–
CCCCOC(=O)c1ccccc1C(=O)OCc1ccccc1,inactive,–
CN(C)c1ccccc1,inactive,–
COC(=O)c1ccccc1N,inactive,–
